PubChem BioAssay (NCI)
Compounds without any hit were thinned out: in the full panel of roughly 83,000, 20% have a hit.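 The test compound was applied at a single concentration to cells in 96-well plates for 48 hours, and percent growth was recorded.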 Active and inactive are the calls of the source. How the source made its calls: active means growth percent below 10; inactive means the rest.

Experiments:
Assay in all cases: NCI-60 one-dose screen, 48 h (100 = growth as untreated, 0 = no growth, -100 = all killed)
SR leukemia = details: 10 µM unless noted
RPMI-8226 leukemia = details: 10 µM unless noted
OVCAR-8 ovarian = details: 10 µM unless noted
OVCAR-5 ovarian = details: 10 µM unless noted
OVCAR-4 ovarian = details: 10 µM unless noted
SK-OV-3 ovarian = details: 10 µM unless noted
IGROV1 ovarian = details: 10 µM unless noted
OVCAR-3 ovarian = details: 10 µM unless noted
HS 578T breast = details: 10 µM
NCI/ADR-RES ovarian = details: 10 µM unless noted
T-47D breast = details: 10 µM unless noted
BT-549 breast = details: 10 µM unless noted
MDA-MB-435 melanoma = details: 10 µM unless noted
SW-620 colon = details: 10 µM unless noted
MCF7 breast = details: 10 µM unless noted
HCT-116 colon = details: 10 µM unless noted
HCC-2998 colon = details: 10 µM unless noted
KM12 colon = details: 10 µM unless noted

Measured: growth

COc1ccc(NC(=O)c2ccc(C(F)(F)F)nc2Nc2ccc(Cl)cc2C)cc1Cl
inactive: SR leukemia 23.6% | OVCAR-8 ovarian 15.6% | OVCAR-5 ovarian 10.1% | OVCAR-4 ovarian 24.6% | SK-OV-3 ovarian 45.4% | IGROV1 ovarian 27% | OVCAR-3 ovarian 15.5% | HS 578T breast 10.8% | NCI/ADR-RES ovarian 13.3% | T-47D breast 21.8% | BT-549 breast 19% | MDA-MB-435 melanoma 18.6% | SW-620 colon 13.4% | HCC-2998 colon 16.7% | KM12 colon 24.3%
active: RPMI-8226 leukemia -17.9% | MCF7 breast 9.61% | HCT-116 colon 3.71%

CCSc1ccc([C@@H]2[C@@H](O)C(=O)N2c2cc(OC)c(OC)c(OC)c2)cc1
active: RPMI-8226 leukemia 8.48% | OVCAR-3 ovarian -3.92% | NCI/ADR-RES ovarian 8.62% | BT-549 breast 9.68% | MDA-MB-435 melanoma -32.4% | HCT-116 colon 2.13%
inactive: SR leukemia 11.7% | OVCAR-8 ovarian 16.1% | OVCAR-5 ovarian 54.8% | OVCAR-4 ovarian 41.7% | SK-OV-3 ovarian 39.1% | IGROV1 ovarian 32.5% | HS 578T breast 46.5% | T-47D breast 76.6% | SW-620 colon 22.3% | MCF7 breast 20.1% | HCC-2998 colon 29.6% | KM12 colon 11.3%

CC(C)NCCCCCNc1cc(O)cc2cccnc12
inactive: SR leukemia 22.5% | RPMI-8226 leukemia 66.6% | OVCAR-8 ovarian 31.3% | OVCAR-5 ovarian 98.8% | SK-OV-3 ovarian 65.6% | IGROV1 ovarian 32.2% | OVCAR-3 ovarian 28.3% | HS 578T breast 88.8% | NCI/ADR-RES ovarian 100% | T-47D breast 31.3% | BT-549 breast 104% | MDA-MB-435 melanoma 101% | SW-620 colon 83.1% | MCF7 breast 43.3% | HCT-116 colon 65.5% | HCC-2998 colon 54.6% | KM12 colon 100%
active: OVCAR-4 ovarian -5.19%

O=C1c2ccccc2C(=O)c2c1oc1ccc3ccccc3c21
inactive: SR leukemia 60.8% | RPMI-8226 leukemia 75.9% | OVCAR-8 ovarian 88.2% | OVCAR-5 ovarian 130% | OVCAR-4 ovarian 34.1% | SK-OV-3 ovarian 114% | IGROV1 ovarian 80.2% | OVCAR-3 ovarian 39.4% | HS 578T breast 85.7% | NCI/ADR-RES ovarian 79.4% | T-47D breast 23.5% | BT-549 breast 70.2% | MDA-MB-435 melanoma 91.3% | SW-620 colon 91.6% | MCF7 breast 21.8% | HCT-116 colon 62.2% | HCC-2998 colon 99% | KM12 colon 61.6%

CCN(CC)Cc1cc(Nc2nc(NC3CCC(N(C)C)CC3)c3ccccc3n2)ccc1OC (stereo unspecified)
active: RPMI-8226 leukemia 0.511%
inactive: SR leukemia 49.6% | OVCAR-8 ovarian 63.8% | OVCAR-5 ovarian 92.3% | OVCAR-4 ovarian 52.1% | SK-OV-3 ovarian 107% | IGROV1 ovarian 82.4% | OVCAR-3 ovarian 92.4% | HS 578T breast 73.4% | NCI/ADR-RES ovarian 98.1% | T-47D breast 53.9% | BT-549 breast 107% | MDA-MB-435 melanoma 39.5% | SW-620 colon 61.4% | MCF7 breast 40.1% | HCT-116 colon 60.5% | HCC-2998 colon 81.3% | KM12 colon 61.1%

O=C(Nc1ccc(Br)cc1)Nc1ccccc1Cl
inactive: SR leukemia 84.9% | RPMI-8226 leukemia 50% | OVCAR-8 ovarian 79.8% | OVCAR-5 ovarian 90.1% | OVCAR-4 ovarian 75.1% | SK-OV-3 ovarian 84.6% | IGROV1 ovarian 63.9% | OVCAR-3 ovarian 88.1% | HS 578T breast 99.7% | NCI/ADR-RES ovarian 80% | T-47D breast 74.9% | BT-549 breast 103% | MDA-MB-435 melanoma 102% | SW-620 colon 96.4% | MCF7 breast 71% | HCT-116 colon 71.8% | HCC-2998 colon 91% | KM12 colon 90.4%

COc1ccc(-c2oc(=O)ccc2-c2cc(OC)c(OC)c(OC)c2)cc1F
active: SR leukemia 7.57% | MDA-MB-435 melanoma -2.61%
inactive: RPMI-8226 leukemia 80.8% | OVCAR-8 ovarian 79.9% | OVCAR-5 ovarian 69.2% | OVCAR-4 ovarian 105% | SK-OV-3 ovarian 106% | IGROV1 ovarian 80.4% | OVCAR-3 ovarian 107% | HS 578T breast 86.4% | NCI/ADR-RES ovarian 57.9% | T-47D breast 104% | BT-549 breast 98.5% | SW-620 colon 46.4% | MCF7 breast 44% | HCT-116 colon 60.2% | HCC-2998 colon 65% | KM12 colon 41.6%

COc1ccc(C(=O)C(C#N)c2cc(OC)c(OC)c(OC)c2)cc1 (stereo unspecified)
inactive: SR leukemia 71.5% | RPMI-8226 leukemia 96.7% | OVCAR-8 ovarian 93% | OVCAR-5 ovarian 106% | OVCAR-4 ovarian 102% | SK-OV-3 ovarian 105% | IGROV1 ovarian 110% | OVCAR-3 ovarian 111% | HS 578T breast 105% | NCI/ADR-RES ovarian 108% | T-47D breast 98.3% | BT-549 breast 98.3% | MDA-MB-435 melanoma 101% | SW-620 colon 107% | MCF7 breast 99.6% | HCT-116 colon 97.5% | HCC-2998 colon 100% | KM12 colon 115%

Cc1ccc2oc(=O)cc(-c3nc4ccc([N+](=O)[O-])cc4[nH]3)c2c1
active: HCT-116 colon 8.52%
inactive: SR leukemia 83% | RPMI-8226 leukemia 30.9% | OVCAR-8 ovarian 55.6% | OVCAR-5 ovarian 98.3% | OVCAR-4 ovarian 31.3% | SK-OV-3 ovarian 79.4% | IGROV1 ovarian 70.6% | OVCAR-3 ovarian 43.5% | HS 578T breast 63.9% | NCI/ADR-RES ovarian 20.9% | T-47D breast 25.4% | BT-549 breast 42.4% | MDA-MB-435 melanoma 64.6% | SW-620 colon 78.1% | MCF7 breast 57.2% | HCC-2998 colon 67.2% | KM12 colon 59.7%

CCN(CC)CCNc1c(C)cc(CO)c(Cl)c1C
inactive: SR leukemia 104% | RPMI-8226 leukemia 105% | OVCAR-8 ovarian 90.3% | OVCAR-5 ovarian 117% | OVCAR-4 ovarian 103% | SK-OV-3 ovarian 120% | IGROV1 ovarian 64.8% | OVCAR-3 ovarian 117% | HS 578T breast 107% | NCI/ADR-RES ovarian 101% | T-47D breast 112% | BT-549 breast 104% | MDA-MB-435 melanoma 106% | SW-620 colon 105% | MCF7 breast 75% | HCT-116 colon 104% | HCC-2998 colon 107% | KM12 colon 113%

COc1ccc(NC(=O)/C=C/c2ccc(NC(=O)N3CCCC3)cc2)cn1
inactive: SR leukemia 106% | RPMI-8226 leukemia 99.5% | OVCAR-8 ovarian 101% | OVCAR-5 ovarian 113% | OVCAR-4 ovarian 101% | SK-OV-3 ovarian 101% | IGROV1 ovarian 105% | OVCAR-3 ovarian 103% | HS 578T breast 95.9% | NCI/ADR-RES ovarian 107% | T-47D breast 99.9% | BT-549 breast 97.4% | MDA-MB-435 melanoma 103% | SW-620 colon 106% | MCF7 breast 91.7% | HCT-116 colon 103% | HCC-2998 colon 111% | KM12 colon 103%

NNC(=O)Cc1ccccc1
inactive: SR leukemia 88.9% | RPMI-8226 leukemia 88.4% | OVCAR-8 ovarian 87.6% | OVCAR-5 ovarian 77.1% | OVCAR-4 ovarian 97.4% | SK-OV-3 ovarian 78.4% | IGROV1 ovarian 97.5% | OVCAR-3 ovarian 96% | HS 578T breast 95.7% | NCI/ADR-RES ovarian 72.2% | T-47D breast 85% | BT-549 breast 108% | MDA-MB-435 melanoma 83.7% | SW-620 colon 86.2% | MCF7 breast 91.5% | HCT-116 colon 90.6% | HCC-2998 colon 102% | KM12 colon 80.1%

COc1c(C(=O)/C=C/c2ccc(C)o2)c(O)cc2occc12
inactive: SR leukemia 42.8% | RPMI-8226 leukemia 82.5% | OVCAR-8 ovarian 84.8% | OVCAR-5 ovarian 107% | OVCAR-4 ovarian 80.9% | SK-OV-3 ovarian 88.6% | IGROV1 ovarian 69.3% | OVCAR-3 ovarian 47.6% | HS 578T breast 65.8% | NCI/ADR-RES ovarian 52.2% | T-47D breast 66.6% | BT-549 breast 67.5% | SW-620 colon 32.1% | MCF7 breast 38.5% | HCT-116 colon 52.8% | HCC-2998 colon 79.4% | KM12 colon 45.4%
active: MDA-MB-435 melanoma -28.3%

Nc1nc(N)c2cc(CNc3ccc(Cl)c(Cl)c3)ccc2n1
active: SR leukemia -55.1% | RPMI-8226 leukemia -31.5% | OVCAR-8 ovarian -1.81% | T-47D breast -52.6% | MDA-MB-435 melanoma -1.48% | SW-620 colon -80.3% | MCF7 breast -74.8% | HCT-116 colon -88.8% | HCC-2998 colon -70.3% | KM12 colon -15.9%
inactive: OVCAR-5 ovarian 48.4% | OVCAR-4 ovarian 49.8% | SK-OV-3 ovarian 49.9% | IGROV1 ovarian 15.9% | OVCAR-3 ovarian 12.1% | HS 578T breast 28.8% | NCI/ADR-RES ovarian 28.3% | BT-549 breast 59.1%

N#CC1=C(N)Oc2nc[nH]c(=O)c2C1c1cccs1 (stereo unspecified)
inactive: SR leukemia 92% | RPMI-8226 leukemia 100% | OVCAR-8 ovarian 98.3% | OVCAR-5 ovarian 100% | OVCAR-4 ovarian 90.9% | SK-OV-3 ovarian 105% | IGROV1 ovarian 111% | OVCAR-3 ovarian 108% | HS 578T breast 112% | NCI/ADR-RES ovarian 113% | T-47D breast 95.2% | BT-549 breast 103% | MDA-MB-435 melanoma 101% | SW-620 colon 102% | MCF7 breast 97.1% | HCT-116 colon 106% | HCC-2998 colon 114% | KM12 colon 108%

CCN1CCN(Cc2ccc(NC(=O)c3nc4ccc5[nH]ncc5c4c4c3CCCC4)cc2C(F)(F)F)CC1
inactive: OVCAR-5 ovarian 48.9% | OVCAR-4 ovarian 22.6% | SK-OV-3 ovarian 91.7% | HS 578T breast 84.8% | NCI/ADR-RES ovarian 18.8% | BT-549 breast 79.6%
active: SR leukemia -29.2% | RPMI-8226 leukemia -24.6% | OVCAR-8 ovarian -59.3% | IGROV1 ovarian -47.6% | OVCAR-3 ovarian -70.5% | T-47D breast -69.3% | MDA-MB-435 melanoma -87.9% | SW-620 colon -58.3% | MCF7 breast -71.4% | HCT-116 colon -77.9% | HCC-2998 colon -58.1% | KM12 colon 4.08%

C=C(C)c1ccc(/C=N/NC(N)=S)cc1
inactive: SR leukemia 66.9% | RPMI-8226 leukemia 72% | OVCAR-8 ovarian 81.5% | OVCAR-5 ovarian 120% | OVCAR-4 ovarian 83.7% | SK-OV-3 ovarian 125% | IGROV1 ovarian 82.8% | OVCAR-3 ovarian 101% | HS 578T breast 65.6% | NCI/ADR-RES ovarian 97.8% | T-47D breast 67.2% | BT-549 breast 99.4% | MDA-MB-435 melanoma 87% | SW-620 colon 97.9% | MCF7 breast 51.1% | HCT-116 colon 84.5% | HCC-2998 colon 110% | KM12 colon 55.4%
